Source: PubChem BioAssay (National Center for Advancing Translational Sciences (NCATS))
PI5P4Ka inh: blocks human PI5P4K alpha kinase activity; P48426; PI5P4Kalpha enzyme, ADP-Glo luminescence, 60 min; stronger effect = lower value; max response, %; actives 1.2% (n = 330,000); active means max response of -50% or lower; inconclusive means between -30% and -50%; inactive means -30% or higher; further: value at the top dose of about 77 µM; on the % scale 0 is the no-effect control and ±100 the full control effect
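ADP-Glo luminescence end-point read after a 60 min room-temperature kinase reaction of PI5P4Kalpha plus substrate, initiated with ATP at 5 microM final. Buffer: 0.038 M HEPES pH 7.4, EGTA, 0.1% CHAPS, 5% DMSO.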
HP1b chromo inh: HP1-beta chromodomain-methylated histone interaction inhibition; Potency, µM (top dose mostly 114 µM), without a hit: at the highest dose activity change, negative = inhibition, usual class: inhibitors; AlphaScreen HP1-beta / biotin-H3K9me3 peptide binding; actives 0.56% (n = 390,000); AID 540317; further: potency means the concentration at half of the fitted maximal effect; nearly all actives have a fitted effect of over 70% in size
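Compound inhibition of the preformed complex between 50 nM HP1-beta and 50 nM biotinylated H3K9me3 peptide was read by AlphaScreen. Buffer was PBS pH 7.4 with 0.01% Tween-20. Incubations ran 30 min at room temperature, with 10 ug/mL donor/acceptor beads.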
JMJD2A Tudor inh: blocks the human JMJD2A Tudor domain; O75164; AlphaScreen JMJD2A-Tudor / H3K4me3 peptide binding; Potency, µM (highest dose often 114 µM), for the others: at the highest dose activity change, negative = inhibition, usual class: inhibitors; actives 4.4% (n = 390,000); further: potency means the concentration at half of the fitted maximal effect; on the % scale 0 is the no-effect control and ±100 the full control effect; nearly all actives have a fitted effect of over 50% in size
PLK1 PBD inh: inhibitors of human PLK1 polo-box domain binding. Potency, µM, for the others: max response, negative = inhibition, most hits filed as inhibitors. Plk1 PBD binding of FITC phosphopeptide, fluorescence polarization. actives 2.8% (n = 360,000). AID 720504; further: potency means the concentration at half of the fitted maximal effect; series mostly up to about 57 µM; on the % scale 0 is the no-effect control and ±100 the full control effect; nearly all actives have a fitted effect of over 65% in size
GCN5L2 inh: GCN5L2 (KAT2A) acetyltransferase inhibition; Q92830; GCN5L2 HAT assay, ThioGlo1 CoA-SH fluorescence; Potency, µM (doses to about 58.9 µM), for the others: at the top dose activity change, negative = inhibition, actives largely listed as inhibitors; actives 0.21% (n = 390,000); further: potency means the concentration at half of the fitted maximal effect; on the % scale 0 is the no-effect control and ±100 the full control effect
Target sequence (Q92830 whole entry, looked up): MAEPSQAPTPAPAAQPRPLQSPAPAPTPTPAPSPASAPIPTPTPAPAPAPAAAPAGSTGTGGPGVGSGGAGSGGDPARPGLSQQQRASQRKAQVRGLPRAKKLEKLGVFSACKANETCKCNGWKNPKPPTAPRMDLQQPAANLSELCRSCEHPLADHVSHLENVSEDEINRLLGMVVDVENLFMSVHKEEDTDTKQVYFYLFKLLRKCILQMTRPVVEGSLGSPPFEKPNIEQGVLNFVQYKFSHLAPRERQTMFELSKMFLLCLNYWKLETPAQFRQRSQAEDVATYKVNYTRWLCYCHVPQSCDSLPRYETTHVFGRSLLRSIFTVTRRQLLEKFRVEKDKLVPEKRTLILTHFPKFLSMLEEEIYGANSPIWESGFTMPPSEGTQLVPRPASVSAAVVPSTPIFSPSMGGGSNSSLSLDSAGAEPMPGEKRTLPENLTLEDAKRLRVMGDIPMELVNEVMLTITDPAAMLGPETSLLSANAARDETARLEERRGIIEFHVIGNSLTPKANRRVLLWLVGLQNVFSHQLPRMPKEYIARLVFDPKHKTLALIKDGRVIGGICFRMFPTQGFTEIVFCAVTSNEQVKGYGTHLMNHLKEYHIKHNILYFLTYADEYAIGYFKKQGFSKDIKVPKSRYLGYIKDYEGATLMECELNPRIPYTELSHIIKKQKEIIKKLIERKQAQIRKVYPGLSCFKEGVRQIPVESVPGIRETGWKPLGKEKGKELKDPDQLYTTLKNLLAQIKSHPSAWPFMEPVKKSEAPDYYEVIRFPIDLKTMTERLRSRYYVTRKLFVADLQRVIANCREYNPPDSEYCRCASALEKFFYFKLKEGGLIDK
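Free CoA generated was detected with ThioGlo1 (50uM) fluorescence at Ex340nm/Em540nm, read immediately and after 20 min at room temperature. Enzyme, 20 nM in HEPES pH 7.5 buffer, saw compounds 15 min before adding 75uM H3(1-25) peptide and 70uM acetyl-CoA.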
BAZ2B inh: inhibitors of human BAZ2B bromodomain | AID 504333 | Q9UIF8 | Potency, µM (doses to about 114 µM), without a hit: top-dose activity change, negative = inhibition, actives largely listed as inhibitors | AlphaScreen BAZ2B-H3K14Ac peptide displacement | actives 4.4% (n = 360,000); further: potency means the concentration at half of the fitted maximal effect; on the % scale 0 is the no-effect control and ±100 the full control effect; nearly all actives have a fitted effect of over 60% in size
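Multi-concentration screen (max 110 uM) measuring displacement of acetylated histone H3 peptide from BAZ2B by AlphaScreen, using 50 nM protein, 50 nM peptide and 10 ug/mL streptavidin donor plus Ni-chelate acceptor beads.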
An asterisk follows results filed as active; ? = inconclusive; / = no result shown; [ ] = dose if it differs, or a comment. Only some compounds are listed: those with a hit (about 7% of all), similar ones and a draw of the others. Unless noted, the call rests on the fitted dose curve; in most records, active means well fitted curve in the direction sought with a large enough effect; inconclusive means small, poorly fitted or top-dose-only effect, or another doubt; inactive means no such curve, though single readings can be large; an effect the other way counts as inactive or inconclusive.

SMILES | PI5P4Ka inh | HP1b chromo inh | JMJD2A Tudor inh | PLK1 PBD inh | GCN5L2 inh | BAZ2B inh
COc1ccccc1-n1c(-c2cccnc2)n[nH]c1=S | / | 15.6% | 4.47µM* | -11.9% | 1.7% | 12.1%
O=[N+]([O-])c1cc(-c2ncccn2)c([N+](=O)[O-])s1 | ? | 19.7% | -23.7% | 2.67µM* | -11.5% | ?
Cc1c(C#N)c(O)[nH]c(=O)c1N=Nc1ccc(S(N)(=O)=O)cc1 | -76.3* | ? | ? | -16.6% | -23.8% | -11.6%
CC(C)Oc1ccc(C(=O)Nc2c(C(=O)Nc3cccc(F)c3)oc3ccccc23)cc1 | / | 18.4% | -7.6% | / | -7.3% | -1.8%
O=c1c(Cl)c(O)c2cccc3c4ccccc4n1c23 | -56.8* | 6.3% | -26.1% | -26.9% | -13.9% | -27.5%
Cc1ccc(-n2c([S-])c(C(=O)NC(C)c3ccccc3)[n+]3ccccc23)cc1 (stereo not drawn) | -2.1 | -4.3% | -34.7% | -19.8% | -11.9% | -18.4%
COc1ccccc1N1CCN(C(=O)Cn2ncc3ccsc3c2=O)CC1 | / | 74.2% | -21.2% | / | -0.6% | 1.6%
COc1ccc(-c2cnc(C)o2)cc1S(=O)(=O)Nc1ccc(C)c(F)c1 | / | -9.5% | -32.8% | / | 2.1% | ?
Cn1nc(C(=O)OCC(=O)Nc2ccc(F)cc2Cl)c2ccccc2c1=O | -4.3 | 19.0% | 3.4% | 6.8% | 1.1% | /
CC(C)CCNC(=O)c1cccc(C(=O)NCCC(C)C)c1 | -9.2 | -16.3% | -19.1%[11.4 µM] | 23.8µM* | -1.4% | -3.3%
COc1ccccc1-c1nc(SCC(=O)Nc2ccccc2F)n[nH]1 | -1.4 | 22.7% | 2.1% | 5.6% | -2.9% | -4.5%
C#CCNC(=O)C1=C[C@H](c2ccc(C#C)cc2)C[C@H](OCc2ccc(CO)cc2)O1 | -58.6* | 24.4% | -18.1% | -25.2% | / | /
O=C(Nc1ccc(OCC(=O)N2CCOCC2)cc1)c1cccc(Cl)c1 | 1.8 | 19.2% | -13.7% | 0.9% | 0.5% | -0.8%
Cc1ccc(C(=O)C=Cc2ccc3c(c2)OCO3)c(C)c1 | 15.4 | / | / | -3.3% | / | /
Cc1cccc(/C=N/NC(=O)c2c(-c3ccccc3)noc2C)c1O | -7.1 | 41.8% | ? | -2.5% | -12.3% | 25.1µM*
CCc1ccc(NC(=O)Cc2c(C(=O)O)n(C)c3ccccc23)cc1 | -0.3 | 20.8% | -12.6% | -1.0% | -0.7% | 28.2µM*
COc1ccc(N2CCN(CCCNC(=O)c3cc(Nc4ccc(OC)cc4OC)nc4ccccc34)CC2)cc1 | / | ? | 25.1µM* | / | -7.4% | 15.8µM*
CN1CCN(c2ccc(-c3cccc4nccn34)cn2)CC1 | -0.5 | / | / | -2.9% | / | /
C[C@@H]1CN([C@H](C)CO)C(=O)CCCn2cc(nn2)CO[C@H]1CN(C)C(=O)Nc1ccc(C(C)(C)C)cc1 | 0.0 | / | / | ? | / | /
CCS(=O)(=O)Nc1cccc(C2=NN(S(=O)(=O)c3ccc(F)cc3)C(c3cccs3)C2)c1 (stereo not drawn) | 0.7 | 31.1% | -14.0% | 0.8% | -9.4% | -11.2%
Cc1[nH]c(=S)c(C#N)c(-c2ccccc2)c1C(=O)Nc1ccccc1 | ? | -2.6% | 79.4µM* | ? | -2.8% | -14.7%
O=C(c1ccco1)N1CCN(C(c2ccc(Cl)cc2)c2nnnn2CC2CCCO2)CC1 (stereo not drawn) | -2.2 | 0.1% | 79.4µM* | -7.4% | -2.5% | ?
O=C(NCCc1ccccc1)C1CCN(c2ncnc3c2nc2n3CCCCC2)CC1 | / | 31.9% | 11.2% | / | 0.6% | 5.3%
COc1cccc2cc(-c3nc4ccccc4o3)c(=O)oc12 | 14.6 | 15.0% | -9.0%[11.4 µM] | ? | -3.7% | -12.3%
CC(C)(C)c1ccc(O)c(N=Cc2cc3c(cc2[N+](=O)[O-])OCO3)c1 | -13.5 | ? | ? | 26.7µM* | -18.2% | 50.1µM*
SMILES | PI5P4Ka inh | HP1b chromo inh | JMJD2A Tudor inh | PLK1 PBD inh | GCN5L2 inh | BAZ2B inh
Cc1ccc(CCNC(=O)C2CCN(S(=O)(=O)N3CCOCC3)CC2)cc1 | 3.5 | ? | 28.2µM* | 7.3% | -3.8% | -3.9%
COc1ccccc1CNC(=O)C12CC3CC(CC(C3)C1)C2 | -7.1 | 10.3% | 79.4µM* | 26.7µM* | 3.2% | 37.8%
CCC(Nc1ccc(OC)cc1)C(=O)N/N=C/c1ccc([N+](=O)[O-])cc1 (stereo not drawn) | 2.3 | -19.8% | ? | -4.5% | -1.6% | 44.7µM*
CC(C)Cn1c(N)c(C(=O)COC(=O)c2cc(-c3ccccc3)nc3ccccc23)c(=O)n(C)c1=O | 2.0 | 30.9% | -7.0% | 3.8% | -4.0% | -9.0%
CCC(=C(c1ccc(OC)cc1)c1ccc(OC)cc1)c1cn(CC(O)CN2CCN(C)CC2)c2ccccc12 (stereo not drawn) | 4.5 | 50.1µM* | 28.2µM* | 0.3% | 0.1% | 44.7µM*
CCCN1CNc2c(c(=O)[nH]c(=S)n2CCC(C)(C)C)C1 | / | 15.0% | -5.4% | / | / | /
COCCn1c(C)cc(O)c(C(c2ccc(C)cc2)N2CCCCC2)c1=O (stereo not drawn) | / | 43.0%[57 µM] | 0.6% | / | -7.4% | 1.8%
COc1ccc(/C=N/NC(=O)CN(C)C(=O)OCc2ccccc2)cc1OC | -9.1 | 25.8% | -8.8% | -11.4% | -3.9% | 2.0%
Cc1cc(C)cc(N2CC(c3nnc(NC(=O)c4ccco4)s3)CC2=O)c1 (stereo not drawn) | / | 14.0% | -20.9% | / | -10.4% | -30.6%
O=C1c2cc([N+](=O)[O-])cc3cc([N+](=O)[O-])cc(c23)C(=O)N1c1ccccn1 | -27.5 | -31.7% | ? | ? | -10.3% | ?
O=C1C2CC=C(Cl)CC2C(=O)N1CN(Cc1ccco1)CN1C(=O)C2CC=C(Cl)CC2C1=O (stereo not drawn) | -0.2 | 31.9% | -25.1% | -13.5% | -0.8% | 50.1µM*
C=CCn1c(CSc2nc3ccccc3s2)n[nH]c1=S | 3.8 | 4.4% | 50.1µM* | -17.8% | -3.7% | 10.3%
COc1cc(NC(=O)C(CC(C)C)NS(=O)(=O)c2ccc3c(c2)CCCC(=O)N3)cc(OC)c1 (stereo not drawn) | / | 15.9% | -13.6% | / | -9.8% | -2.8%
C[C@@H]1CN([C@@H](C)CO)C(=O)CCCn2nncc2CO[C@H]1CN(C)Cc1cccc(O)c1 | 0.8 | / | / | -14.3% | / | /
CSc1ccc(C2CC(=O)Nc3c2c(=O)n(C)c(=O)n3C)cc1 (stereo not drawn) | -5.0 | 8.0% | -8.8%[11.4 µM] | 26.7µM* | -1.2% | 2.3%
CC(=O)c1ccc(Nc2ccc(-c3ccccc3C)nn2)cc1 | -1.2 | 10.2% | -31.6% | ? | -0.5% | 79.4µM*
CC(=O)c1ccc(N2CCN(C(=O)c3nn(C)c4c3CS(=O)(=O)c3ccccc3-4)CC2)cc1 | -14.5 | -3.8% | ? | 26.7µM* | -1.4% | -25.8%
C/C(=N\Nc1ccc2nncn2n1)c1ccccn1 | -4.8 | 27.5% | 22.4µM* | -9.9% | 0.9% | 8.91µM*
COc1cccc(NC(=O)Cn2c(=O)n(-c3ccccc3)c(=O)c3ccc(C(=O)NCc4ccc5c(c4)OCO5)cc32)c1 | / | 5.7% | -27.0% | / | -5.9% | /
